According to PubChem BioAssay (NCI):
The panel holds about 83,000 compounds, 20% with a hit somewhere; the sample as a whole holds those more often.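 Step 1: grow cells in 96-well plates. Step 2: add test compound at a single concentration. Step 3: incubate 48 h. Step 4: record percent growth.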 A number with no mark means an inactive call. Activity calls are given as the source filed them. The calls were made as follows: active = growth percent below 10; inactive = the rest.

What follows are molecules tested on NCI-H322M lung (assay: NCI-60 one-dose screen, 48 h (100 = growth as untreated, 0 = no growth, -100 = all killed)). Settings: 10 µM unless noted.

SMILES | growth
COC(=O)CNC(=O)c1ccc(NC(=O)c2[nH]c(C)c(Cl)c2Cl)c(O[C@H]2CCNC2)c1 | 109%
FC(F)(F)c1cccc(-c2nnn(Cc3cc(-c4cccc(Cl)c4)no3)n2)c1 | 111%
O=C(Nc1ncc(Cc2ccccc2)s1)c1ccc2c(c1)OCCO2 | 50.1%
CCOC(=O)c1ccc2c(c1)[n+](=O)c(C(C)=O)c(C(F)(F)F)n2[O-] | 94.4%
O=C(Nc1ccccc1C(F)(F)F)C1=NCCCCN1 | 95.1%
CCCCCC(C)(O)C(C(=O)O)c1ccccc1 (configuration not stated) | 104%
Nc1ncnc2c1N=C(c1ccc([N+](=O)[O-])cc1)CC(c1ccc3c(c1)OCO3)N2 (configuration not stated) | 87.3%
COc1cc2c(cc1OC)CC[N+](CCC[N+](C)(C)C)=C2 | 88.6%
O=C1Nc2ccccc2/C1=C/c1cccn1CCCCCCn1c2ccccc2c(=O)c2ccccc21 | 97.9%
CCCS(=O)(=O)Nc1cccc(Nc2ncnc3cc(NC(=O)CCl)ccc23)c1Cl | 3.52% (active)
Cc1ccc(C23CCC(=O)N2CCc2cncn23)cc1 (configuration not stated) | 99.3%
Cc1ccc(-c2nn(CC(=O)N3CCOCC3)c(N)c2C#N)cc1 | 110%
COC(=O)[C@H](C)NC(=O)[C@@H]1CCCN1C(=O)CNC(=O)[C@H](C)N | 96.5%
O=C1c2c(c3c4cccnc4[nH]c3c3ccc4ccccc4c23)C(=O)N1O | 77.8%
C#CCOc1cccc(Nc2ncnc3c(NC(=O)CCl)cccc23)c1 | 72.5%
COc1ccc(CNc2c3ccccc3nc3ccccc23)cc1OC | 29.8%
COc1ccc(-c2csc(NC(=O)CSc3nc(C)cc(=O)[nH]3)n2)cc1 | 106%
O=C(CNc1ncco1)Nc1ccc(S(=O)(=O)c2ccc(NC(=O)CNc3ncco3)cc2)cc1 | 75.2%
Cc1c2cnccc2c(C)c2c1c1cc(C(=O)O)ccc1n2C | -1.54% (active)
COc1ccc(-c2cn(Cc3ccc4c(Br)cc(Br)c(O)c4n3)nn2)cc1 | 100%
COC(=O)c1c(C(=O)OC)c2ccc3c4ncccc4ccc3n2c1C(=O)c1ccc(C)cc1 | 90.7%
O=[N+]([O-])c1ccc(N/N=C\c2cc(Cl)ccc2O)nc1 | 30.4%
COc1ccc(C(=O)/C=C/c2ccc(C)cc2)cc1S(N)(=O)=O | 36.1%
CN1CCN(CC(=O)N(C)c2ccc(N=C(c3ccccc3)c3c(O)[nH]c4ccc([N+](=O)[O-])cc34)cc2)CC1 | 82.4%
C=CC(=O)NCc1cccc(Nc2ncc(Br)c(NCCCNC(=O)C3CCC3)n2)c1 | -13.1% (active)
Nc1nc(N)c2c(n1)NC(c1cccc(Nc3ccnc4cc(C(F)(F)F)ccc34)c1)CC(c1ccc(Cl)cc1)=N2 (configuration not stated) | 89.3%
C=C(C[n+]1ccccc1)[C@@H]1CC[C@]2(C(=O)OC)CC[C@]3(C)[C@H](CC[C@@H]4[C@@]5(C)CCC(=O)C(C)(C)[C@@H]5CC[C@]43C)[C@@H]12 | 96.3%
